The nature of assay [1]: NCI Yeast Anticancer Drug Screen. Data for the rad50 strain (AID 155).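 Note: 0% = growth of vehicle-only cultures of the same strain.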 Conditions: S. cerevisiae rad50 strain growth inhibition; at 50.0 µM; active compounds read high. An outline of the steps: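 Genetically altered yeast (DNA repair pathway); compound treatment; growth inhibition vs vehicle ctrl.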
A short description of assay [2]: NCI Yeast Anticancer Drug Screen. Data for the mec2-1 strain (AID 157). Conditions: S. cerevisiae mec2-1 strain, at 50.0 µM, active compounds read high. An outline of the steps:
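Growth inhibition is read against vehicle-treated controls after compound exposure of the mec2-1 yeast strain, which is defective in DNA damage repair or cell cycle control.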

Assay [3] is described as follows: NCI Yeast Anticancer Drug Screen. Data for the sgs1 mgt1 strain (AID 161).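 Note: 0% = growth of cultures given vehicle only.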 To be noted: S. cerevisiae sgs1 mgt1 strain, at 50.0 µM, active compounds read high. An outline of the steps:
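Yeast cells carrying a defined DNA-repair defect were exposed to test compounds. Growth inhibition was measured relative to vehicle-treated controls.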

Assay [4] is described as follows: NCI Yeast Anticancer Drug Screen. Data for the cln2 rad14 strain (AID 165).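 Note: 0% = growth equal to vehicle treated cultures.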 To be noted: S. cerevisiae cln2 rad14 strain, at 50.0 µM, active compounds read high. The method, boiled down:
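Growth inhibition, relative to vehicle-treated controls, is the read-out. The test organism is a yeast strain with defined genetic alterations, cln2 rad14.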

Assay [5] is described as follows: NCI Yeast Anticancer Drug Screen. Data for the bub3 strain (AID 167). To be noted: S. cerevisiae bub3 mutant strain, at 50.0 µM, active compounds read high. An outline of the steps:
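Yeast carrying a defined mutation is treated with each compound, and growth is compared with that of vehicle-exposed cells to give inhibition.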

The nature of assay [6]: NCI Yeast Anticancer Drug Screen. Data for the mlh1 rad18 strain (AID 175). Conditions: S. cerevisiae mlh1 rad18 strain growth inhibition; at 50.0 µM; active compounds read high. The method, boiled down:
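Cells of a genetically altered yeast strain, deficient in DNA damage repair, were treated with compound. Their growth was then compared with that of vehicle-treated cultures to give inhibition.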

Compounds without any hit were thinned out: in the full panel of roughly 79,000, 15% have a hit. Unmarked numbers belong to inactive results. Active and inactive are the calls of the source. Cut-off read from the data, not from the text of the source: active = growth inhibition above about 70%; inactive = the rest.

Consider 21 compounds from PubChem BioAssay (NCI).

`CCCCCCCCCC(=O)N/N=C/c1ccncc1`: the growth inhibition in assay [1] was 97.2% (active); in assay [2], 23.1%; in assay [3] it was 98.8% (active); in assay [4], 9.35%; in assay [5], 26.2%; in assay [6] it was 98.3% (active).
As for `CN(C)c1nnnn1Cc1ccccc1`, the growth inhibition in assay [1] was -1.35%; in assay [2], -3.8%; in assay [3], -7.25%; in assay [4] it was -26.3%; in assay [5] it was 5.65%; in assay [6], 1.8%.
As to `N#CC(c1ccccc1)C(c1ccccc1)c1cccc2ccccc12` (stereo unspecified), the growth inhibition was 12.2% in assay [1]; 12.3% in assay [2]; 5.7% in assay [3]; -6.85% in assay [4]; -3.3% in assay [5]; 15.6% in assay [6].
With `CC(O)c1cccc(NC(=O)NC(C)(C)C)c1` (stereo unspecified), the growth inhibition in assay [1] is 0.6%; in assay [2] it was 3.05%; in assay [3] it was -5%; in assay [4], -74%; in assay [5] it was 10.8%; in assay [6], -6%.
For `c1ccc(-c2nc3n(n2)CCC(c2ccccc2)S3)cc1` (stereo unspecified), the growth inhibition was -7.95% in assay [1]; -18.1% in assay [2]; -15.5% in assay [3]; 3.9% in assay [4]; 6.1% in assay [5]; -8.75% in assay [6].
In the case of `O=C(O)c1ccccc1C(=O)c1ccccn1`, the growth inhibition in assay [1] is -4%; in assay [2] it was -31.8%; in assay [3] it was -5.9%; in assay [4], 10.6%; in assay [5] it was -17.2%; in assay [6], -15.2%.
With `COc1ccc(-n2c(C)nc3c(cnn3C3OC(CO)C(O)C3O)c2=O)cc1` (stereo unspecified), the growth inhibition was 16.2% in assay [1]; -5.6% in assay [2]; -15.1% in assay [3]; -4.15% in assay [4]; -1.9% in assay [5]; 11.2% in assay [6].
On to `O=c1cc(-c2ccccc2)c2ccc(O)cc2o1`, for which the growth inhibition in assay [1] was -11.8%; in assay [2] it was 1.45%; in assay [3], 20.4%; in assay [4] it was 3%; in assay [5], 2%; in assay [6], -1.2%.
As for `COc1cc(-c2oc3ccccc3c(=O)c2O)cc(OC)c1OC`, the growth inhibition in assay [1] is -29.6%; in assay [2], -51.8%; in assay [3] it was -16.3%; in assay [4] it was -22.8%; in assay [5], -42%; in assay [6] it was -14.1%.
Turning to `COc1cc(Cl)ccc1NC(=O)Oc1ccc(C=O)cc1OC`, the growth inhibition in assay [1] was 3.8%; in assay [2] it was 10.2%; in assay [3], 6.75%; in assay [4], 9.85%; in assay [5] it was 17.9%; in assay [6] it was 10.8%.
Regarding `CC(=O)OC1CCCN(C)C1` (stereo unspecified), the growth inhibition is -3.2% in assay [1]; 5.5% in assay [2]; 4.6% in assay [3]; -7.9% in assay [4]; 8.75% in assay [5]; -7.8% in assay [6].
For `O=C(O)C(CS)(c1ccccc1)c1ccccc1`, the growth inhibition in assay [1] was 0.65%; in assay [2] it was 8.25%; in assay [3], 7.7%; in assay [4], 5.95%; in assay [5], -2.85%; in assay [6], 11.4%.
Consider `CCc1cc(Cl)c(O)c(Cl)c1`, for which the growth inhibition in assay [1] was 4.2%; in assay [2] it was 18.2%; in assay [3], 6.2%; in assay [4], -0.15%; in assay [5], 17.5%; in assay [6], 19%.
Consider `CCOP(=O)(OCC)c1c(C(=O)OC)cc(=O)[nH]c1-c1ccc(C)cc1`, for which the growth inhibition in assay [1] was 44.9%; in assay [2], 23.4%; in assay [3], 40%; in assay [4], 25.2%; in assay [5], 53.7%; in assay [6], 61.3%.
`COC(=O)N1c2ccccc2N(C(=O)OC)c2c1oc1ccccc1c2=O`: the growth inhibition was 38.2% in assay [1]; 12.6% in assay [2]; 33.6% in assay [3]; 7.3% in assay [4]; 26.5% in assay [5]; 31.9% in assay [6].
As for `Cc1[nH]c2ccccc2c(=O)c1-c1ccccc1`, the growth inhibition is -12.2% in assay [1]; -14.2% in assay [2]; -5.25% in assay [3]; -38% in assay [4]; 0.35% in assay [5]; -35.8% in assay [6].
For the compound `Clc1c2ncccc2cc2n[nH]nc12`, the growth inhibition in assay [1] is 14.9%; in assay [2], 21.2%; in assay [3], 24%; in assay [4], 6.55%; in assay [5] it was 5.8%; in assay [6], 17.1%.
For `CCOC(=O)C1=C(N)n2c(s/c(=C/c3ccc(N(C)C)cc3)c2=O)=C(C(=O)OCC)C1c1ccc(N(C)C)cc1` (stereo unspecified), the growth inhibition was -7.3% in assay [1]; -19.1% in assay [2]; -9.1% in assay [3]; -7.2% in assay [4]; 3.4% in assay [5]; -7.3% in assay [6].
For `CC(C)Cn1cnc2c(Cl)nc3ccccc3c21`, the growth inhibition in assay [1] was -38.5%; in assay [2], 20.4%; in assay [3], 23.4%; in assay [4] it was 0.25%; in assay [5], 33.5%; in assay [6] it was -11.8%.
As to `CC(=O)OCC1OC(OC(C)=O)C(NC(=O)CNC(=O)OCc2ccccc2)C(OC(C)=O)C1OC(C)=O` (stereo unspecified), the growth inhibition in assay [1] is 21.8%; in assay [2] it was 2.8%; in assay [3], -16.9%; in assay [4], 7.8%; in assay [5] it was -4.75%; in assay [6], 4.35%.
Turning to `Cc1cc(N(CCC#N)CCC#N)ccc1/C=C1/N=C(c2ccccc2)N(N)C1=O`, the growth inhibition was -2.55% in assay [1]; 13.2% in assay [2]; 9.9% in assay [3]; 2.7% in assay [4]; 5.15% in assay [5]; -3.3% in assay [6].
